High-throughput results from PubChem.
Hits are enriched below; roughly 10% of the tested compounds scored in any of these assays.
G9a inh: inhibitors of human histone lysine methyltransferase G9a | G9a H3K9 monomethylation, AlphaScreen, 2 h | Potency, µM (titrated, usually from 102 µM), for the others: top-dose activity, negative = inhibition, hits mostly inhibitors | actives 8.8% (n = 350,000) | AID 504332; also: % is scaled to controls: 0 for no effect and ±100 for the full control effect; nearly all actives have a fitted effect of over 75% in size
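Chemiluminescent proximity detection of H3K9 monomethylation, read after 10 min bead incubation in the dark. Reaction: 20 nM G9a, 500 nM biotin-H3K9 peptide, 20 uM SAM cofactor, 2 h, room temperature, following 15 min enzyme-compound preincubation.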
GLS inhibitor: glutaminase GLS (human) inhibition; GLS enzymatic activity, qHTS titration; Potency, µM (titrated, usually from 45.5 µM), without a hit: top-dose activity change, negative = inhibition, actives largely listed as inhibitors; actives 0.21% (n = 410,000); also: % is scaled to controls: 0 for no effect and ±100 for the full control effect
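Assay buffer: 45 mM KH2PO4 pH 8.2, 0.02% Tween-20. hKGA acts on L-glutamine (1 mM solution added); product glutamate is reported by an oxidase/peroxidase Amplex Red coupling, with fluorescence taken at baseline and 30 min.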
BAZ2B block: BAZ2B (human) inhibition. Q9UIF8. AlphaScreen BAZ2B-H3K14Ac peptide displacement. Potency, µM (highest dose often 114 µM), for inactives: at the highest dose activity change, negative = inhibition, hits mostly inhibitors. actives 4.4% (n = 360,000). AID 504333; also: % is scaled to controls: 0 for no effect and ±100 for the full control effect; nearly all actives have a fitted effect of over 60% in size
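In this displacement format the biotinylated H3(5-23) peptide acetylated at Lys14 serves as ligand at 50 nM, with BAZ2B at 50 nM in PBS pH 7.4 containing 0.01% Tween-20. Donor and acceptor beads are 10 ug/mL final.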
L3MBTL1 block: inhibitors of human L3MBTL1. AlphaScreen L3MBTL1–H3K9me1 peptide binding. Potency, µM (series often up to 57.1 µM), for inactives: top-dose activity, negative = inhibition, usual class: inhibitors. actives 0.66% (n = 230,000); also: % is scaled to controls: 0 for no effect and ±100 for the full control effect; nearly all actives have a fitted effect of over 60% in size
Target sequence (Q9Y468 whole entry, looked up): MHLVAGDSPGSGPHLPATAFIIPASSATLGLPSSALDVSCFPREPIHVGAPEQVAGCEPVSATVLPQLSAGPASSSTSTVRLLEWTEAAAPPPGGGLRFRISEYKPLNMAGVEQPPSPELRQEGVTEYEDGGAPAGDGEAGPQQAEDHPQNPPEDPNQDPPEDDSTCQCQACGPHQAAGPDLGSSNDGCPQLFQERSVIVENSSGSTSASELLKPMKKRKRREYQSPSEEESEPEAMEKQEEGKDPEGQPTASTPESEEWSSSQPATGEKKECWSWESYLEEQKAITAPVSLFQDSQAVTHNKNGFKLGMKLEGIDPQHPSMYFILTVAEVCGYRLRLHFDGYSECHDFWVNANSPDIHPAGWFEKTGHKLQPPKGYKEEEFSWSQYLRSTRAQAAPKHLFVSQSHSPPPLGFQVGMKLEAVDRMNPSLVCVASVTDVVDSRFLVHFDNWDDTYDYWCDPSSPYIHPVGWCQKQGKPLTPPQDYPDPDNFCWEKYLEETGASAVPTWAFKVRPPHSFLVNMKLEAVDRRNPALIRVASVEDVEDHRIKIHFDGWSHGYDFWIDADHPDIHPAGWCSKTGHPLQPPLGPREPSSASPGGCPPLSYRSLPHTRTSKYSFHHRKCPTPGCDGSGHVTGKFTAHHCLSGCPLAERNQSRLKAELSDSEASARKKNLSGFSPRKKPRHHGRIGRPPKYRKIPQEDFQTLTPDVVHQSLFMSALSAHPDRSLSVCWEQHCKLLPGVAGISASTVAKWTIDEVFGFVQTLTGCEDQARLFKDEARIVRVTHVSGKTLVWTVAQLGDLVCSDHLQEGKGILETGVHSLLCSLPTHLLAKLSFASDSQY
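L3MBTL1 50 nM + b-AHA-H3(1-15)K9me1 75 nM, 30 min RT; compound added, 30 min RT; streptavidin donor/Ni-chelate acceptor beads 10 ug/mL each final, 30 min RT dark; AlphaScreen read.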
JMJD2A Tudor inh: blocks the human JMJD2A Tudor domain. AlphaScreen JMJD2A-Tudor / H3K4me3 peptide binding. O75164. actives 4.4% (n = 390,000). Potency, µM (titrated, usually from 114 µM), inactives show top-dose activity change, negative = inhibition, most hits filed as inhibitors; also: % is scaled to controls: 0 for no effect and ±100 for the full control effect; nearly all actives have a fitted effect of over 50% in size
HP1b binding inh: blocks HP1-beta chromodomain binding to methylated histone tails; P83916; AlphaScreen HP1-beta / biotin-H3K9me3 peptide binding; Potency, µM (highest dose often 114 µM), without a hit: top-dose activity change, negative = inhibition, usual class: inhibitors; actives 0.56% (n = 390,000); also: nearly all actives have a fitted effect of over 70% in size
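Compound inhibition of the preformed complex between 50 nM HP1-beta and 50 nM biotinylated H3K9me3 peptide was read by AlphaScreen. Buffer was PBS pH 7.4 with 0.01% Tween-20. Incubations ran 30 min at room temperature, with 10 ug/mL donor/acceptor beads.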
* = called active by the depositor; ! = repeats disagree; [ ] = dose if it differs, or a comment. Calls follow the shape of the dose curve; as a rule, active = well fitted curve in the direction sought with a large enough effect; inconclusive = small, poorly fitted or top-dose-only effect, or another doubt; inactive = no such curve, though single readings can be large; an effect the other way counts as inactive or inconclusive. Potency is read from the fitted curve at half-maximal effect.

For O=C(/C=C\c1ccccc1OC(=O)c1ccccc1F)c1cc2ccccc2o1 the results were G9a inh 45µM*, GLS inhibitor 4%, BAZ2B block -31%, L3MBTL1 block -17%, JMJD2A Tudor inh -36% and HP1b binding inh -13%.
Screening COc1ccc(C)cc1NC(=O)CC(=O)Nc1ccc2nc3n(c(=O)c2c1)CCCCC3 returned G9a inh inconclusive, GLS inhibitor 6%, BAZ2B block inconclusive, JMJD2A Tudor inh inconclusive and HP1b binding inh 27%.
Cc1ccccc1NC(=O)C1CCC(CNS(=O)(=O)c2ccc3c(c2)C(C)(C)C(=O)N3C)CC1 (stereo not given) was read as G9a inh -1%[59 µM], GLS inhibitor 8%, BAZ2B block -4%, JMJD2A Tudor inh 6% and HP1b binding inh 39%.
`CC(C(=O)Nc1ccccc1)n1nnc2sc3c(c2c1=O)CCCC3` (stereo not given) gave G9a inh 16µM*, GLS inhibitor 7%, BAZ2B block -16%, JMJD2A Tudor inh -31% and HP1b binding inh 2%.
For CN(C)CCCNCC(=O)NN(c1ccccc1)c1ccccc1 the results were G9a inh -131%[59 µM], GLS inhibitor -14%, BAZ2B block 32µM*, JMJD2A Tudor inh 0.79µM* and HP1b binding inh -32%.
Cc1ccc(/C(O)=C/c2nc3ccccc3oc2=O)cc1 was read as G9a inh 28µM*, GLS inhibitor -4%, BAZ2B block -31%, L3MBTL1 block 1%, JMJD2A Tudor inh 0% and HP1b binding inh 34%.
For O=C(COc1ccc(/C=C\[N+](=O)[O-])cc1)N1CCOCC1 the results were G9a inh 10µM*, GLS inhibitor -20%, BAZ2B block -12%, L3MBTL1 block 47%, JMJD2A Tudor inh -26% and HP1b binding inh 20%.
`CCc1ccc(-n2c(=O)c3ccc(C(=O)NCCc4ccccc4)cc3n(Cc3ccccc3C#N)c2=O)cc1` gave G9a inh 36%[59 µM], GLS inhibitor 5%, JMJD2A Tudor inh -2% and HP1b binding inh 50%.
CN(C)c1ccc(C(=C2C=CC(=[N+](C)C)C=C2)c2ccc(N(C)C)cc2)cc1 was read as G9a inh inconclusive and GLS inhibitor 2%.
COc1ccc(CCC(=O)NNC(=O)Nc2cccc(Cl)c2)cc1 was read as G9a inh 8%, GLS inhibitor 15%, BAZ2B block -17%, JMJD2A Tudor inh -8% and HP1b binding inh 53%.
For CCOc1ccccc1NC(=O)NCCn1c(=O)oc2ccc(C)cc21 the results were G9a inh -12%[59 µM], GLS inhibitor -8%, BAZ2B block -9%, JMJD2A Tudor inh -32% and HP1b binding inh 7%.
For O=C(O)C1Cc2ccccc2CN1S(=O)(=O)c1ccc2ccccc2c1 (stereo not given) the results were G9a inh 7.9µM*, GLS inhibitor 15%, BAZ2B block 50µM*, JMJD2A Tudor inh 50µM* and HP1b binding inh 8%.
Screening CCN(CCO)Cc1cn[nH]c1-c1ccc(C)c(C)c1 returned G9a inh 3.5µM*, GLS inhibitor 6%, BAZ2B block 56µM*, L3MBTL1 block 3%, JMJD2A Tudor inh 3.5µM* and HP1b binding inh inconclusive.
For Cc1ccc(C(C)C)c(OCC(=O)Nc2ccc(N3CCOCC3)cc2N2CCOCC2)c1 the results were G9a inh 25µM*, GLS inhibitor -10%, BAZ2B block 0%, L3MBTL1 block -10%, JMJD2A Tudor inh -16% and HP1b binding inh 18%.
COc1cccc(CN2CCCN(Cc3ccc(F)cc3)S2(=O)=O)c1 was read as G9a inh inconclusive, GLS inhibitor 3%, BAZ2B block 67%, JMJD2A Tudor inh 70% and HP1b binding inh 106%.
`C/C(=N/Nc1ccnc2cc(Cl)ccc12)c1ccc(O)cc1` gave G9a inh 22%[2.33 µM], GLS inhibitor 18%, BAZ2B block 45µM*, L3MBTL1 block -17%, JMJD2A Tudor inh inconclusive and HP1b binding inh -13%.
For CC(=O)c1ccc(C(=O)N2CCc3c([nH]c4ccccc34)C2c2ccccn2)s1 (stereo not given) the results were G9a inh inconclusive, GLS inhibitor -7%, BAZ2B block 35µM*, L3MBTL1 block inconclusive, JMJD2A Tudor inh inconclusive and HP1b binding inh 3%.
COc1cc(C(=S)N2CCOCC2)ccc1OC(=O)c1cccc(C)c1 was read as G9a inh 22µM*, GLS inhibitor 0%, BAZ2B block inconclusive, L3MBTL1 block -10%, JMJD2A Tudor inh inconclusive and HP1b binding inh -18%.
COc1cc(C2C(C#N)=C(N)Oc3c2oc(CO)cc3=O)cc(OC)c1OC (stereo not given) was read as G9a inh inconclusive, GLS inhibitor 38%, BAZ2B block 1%, L3MBTL1 block -3%, JMJD2A Tudor inh 7.1µM* and HP1b binding inh -13%.
For Cc1cccc(N2CCN(C(=O)c3cc4c(=O)[nH]c5ccc(C)cc5c4s3)CC2C)c1 (stereo not given) the results were G9a inh inconclusive, GLS inhibitor -8%, BAZ2B block inconclusive, JMJD2A Tudor inh -33% and HP1b binding inh 0%.
Screening COc1ccc2cc(CNc3ccc(C)cc3)c(=O)n(CC(=O)Nc3ccc(OC)c(Cl)c3)c2c1 returned G9a inh -29%[59 µM], GLS inhibitor -18%, BAZ2B block -14%, JMJD2A Tudor inh -11% and HP1b binding inh 21%.
Screening CCOC(=O)c1cc(S(=O)(=O)Nc2ccccc2)[nH]n1 returned G9a inh 10µM*, GLS inhibitor -2%, BAZ2B block 79µM*, JMJD2A Tudor inh inconclusive and HP1b binding inh 17%[57 µM].
`CCOC(=O)C1=C[C@@H](C(=O)OCC)[C@@H]2C3=C(C(=O)C2(C)C)[C@H](c2ccccc2)[C@@H]2C(=O)N(c4ccccc4)C(=O)[C@@H]2[C@@H]3C1` gave JMJD2A Tudor inh -18% and HP1b binding inh 21%.
Screening CCCCCCCCc1nc(=S)[nH][nH]1 returned G9a inh 0.89µM*, GLS inhibitor -18%, BAZ2B block 13%, L3MBTL1 block 4%, JMJD2A Tudor inh inconclusive and HP1b binding inh inconclusive.
Screening Nc1nn2cc(-c3ccc(Br)cc3)nc2c2ccccc12 returned G9a inh 79µM*, GLS inhibitor 2%, BAZ2B block -31%, JMJD2A Tudor inh -18% and HP1b binding inh 16%.
